Source: PubChem
Rows were chosen to be rich in hits. Some 1.5% of all compounds tested hit in one or more screens of this group.
ARNT-TACC3 inh = disruptors of ARNT/TACC3 protein interaction, primary screen, biochemical, AlphaScreen, single concentration; AlphaScreen His-ARNT PAS-B/GST-TACC3 binding, luminescence; TACC3 fragment carries E629A point mutation; inhibition, % at 9.99 µM; 0.66% of 390,000 active;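 active means mean inhibition of replicates at least 50% and at least half of replicates each reaching 50%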
Rin1-Abl PPI inh = inhibitors of Rin1-Abl protein binding, primary screen, biochemical, TR-FRET | inhibition, % at 7.35 µM | 0.4% of 360,000 active; in the data active means inhibition above about 5%, passing the limit was not always enough
sPLA2-III inh = human group III sPLA2 inhibitors, primary screen, biochemical, QFRET, BODIPY PC-A2 liposome substrate. Group 3 secretory phospholipase A2 (Homo sapiens), Q9NZ20. AID 743126, 2013. QFRET BODIPY PC-A2 liposome hydrolysis, fluorescence. inhibition, % at 12.2 µM. 0.56% of 370,000 active;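 active means inhibition above mean plus 3 SD of compounds lying within the high and low control bounds, cut at about 19% in these data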
Target sequence (Q9NZ20 whole entry, looked up): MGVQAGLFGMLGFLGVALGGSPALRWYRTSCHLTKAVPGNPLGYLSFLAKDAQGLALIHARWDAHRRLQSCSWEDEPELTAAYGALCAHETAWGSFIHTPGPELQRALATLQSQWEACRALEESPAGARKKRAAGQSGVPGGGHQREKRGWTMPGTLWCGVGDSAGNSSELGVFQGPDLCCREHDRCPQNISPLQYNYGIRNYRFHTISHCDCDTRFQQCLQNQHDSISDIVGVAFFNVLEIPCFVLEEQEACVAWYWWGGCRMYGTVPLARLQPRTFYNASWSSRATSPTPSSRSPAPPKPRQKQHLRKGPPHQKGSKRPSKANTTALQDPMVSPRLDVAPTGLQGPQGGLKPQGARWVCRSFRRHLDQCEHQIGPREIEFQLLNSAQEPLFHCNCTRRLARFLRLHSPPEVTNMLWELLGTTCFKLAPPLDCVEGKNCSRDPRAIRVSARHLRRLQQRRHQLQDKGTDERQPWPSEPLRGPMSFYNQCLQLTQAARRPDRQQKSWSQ
AI-2 QS modul = Vibrio harveyi AI-2 quorum sensing modulators, primary screen, JMH597 strain, luminescence/OD600 ratio; 0.4% of 300,000 active; Vibrio harveyi JMH597 AI-2 luminescence/OD600 ratio, 9 h; active compounds read low; strain lacks LuxN and CqsS sensors; 0 = neutral-control median; activity change, % at 7.5 µM; in the data active means activity change below about -75%, passing the limit was not always enough;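 further: luminescence divided by OD600 gain over 9 h not by final OD600 alone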
Hits are given with their value; – = inactive; · = no result given.

SMILES	ARNT-TACC3 inh	Rin1-Abl PPI inh	sPLA2-III inh	AI-2 QS modul
CCOC(=O)c1cnc(-n2nc(C)cc2C)nc1Nc1ccc(N(C)C)cc1	–	–	–	–
O=C(NNc1nc2ccc(F)cc2s1)c1cccc(F)c1	–	–	–	-119
O=C(COc1ccc(Cl)cc1)Nc1nnc(C2=COCCO2)o1	47.0	–	–	–
COc1cccc(-n2nnnc2S(C)(=O)=O)c1	–	–	·	-87
CCCC(=O)Nc1ccc2c(c1)OC[C@H](C)N(C(=O)CC1CC1)C[C@H](C)[C@H](OC)CN(C)C2=O	–	·	·	·
CCCCNc1nc(=S)[nH]c2cc(OC)c(OC)cc12	60	–	–	–
O=C(Nc1nnc(-c2ccncc2)o1)c1ccccc1F	–	–	–	–
CCCCNS(=O)(=O)c1ccc(NC(=O)Cc2ccc(OC)cc2)cc1	–	–	–	-96
c1cnc2c(c1)ccc1cccnc12	65	–	–	–
COc1ccc(-c2ccc3n(c2=O)C[C@@H]2[C@@H](CO)[C@H](C(=O)NC4CCC4)N(S(C)(=O)=O)[C@H]32)cc1	–	·	·	·
COc1ccc(C#Cc2ccc3c(c2)O[C@H](CN(C)S(=O)(=O)c2ccccc2F)[C@@H](C)CN([C@@H](C)CO)S3(=O)=O)cc1	–	·	·	·
Cc1ccc(-c2cnc3c(c2)C(=O)N([C@@H](C)CO)C[C@@H](C)[C@@H](CN(C)C(=O)c2cccc(F)c2)O3)cc1	–	·	·	·
COc1ccc(O)c(/C=N/n2c(-c3ccco3)csc2=Nc2cccnc2)c1	62	–	–	–
CCC[C@@H](CN[C@@H](CNC)C(C)C)NCCCCc1ccccc1	–	–	–	–
Cc1ccc(C(=O)c2ccc([N+](=O)[O-])cc2)cc1	–	–	–	–
O=C(NCc1ccccc1)C(=O)NCC(c1ccco1)N1CCN(c2ccccc2F)CC1 (stereo not drawn)	–	4.7	–	–
O=C(C1=C[C@H](c2csc3ccccc23)C[C@H](OCCCCO)O1)N1CCCCCCC1	–	·	·	·
CC(C)CC(C(=O)Oc1ccc2c3c(c(=O)oc2c1)CCC3)N1C(=O)c2ccccc2C1=O (stereo not drawn)	47	–	–	–
O=C(NN=Cc1ccccc1O)C(O)c1ccccc1 (stereo not drawn)	43	–	–	·
Cc1ccn(CC(=O)N/N=C/c2cc([N+](=O)[O-])ccc2O)n1	·	–	–	-169
C(=N\Nc1nn[nH]n1)/c1ccccc1	–	–	–	–
Fc1cccc(/C=N/Nc2ncnc3nc[nH]c23)c1	47	–	–	–
N/C(=N\NS(=O)(=O)c1ccccc1)c1ccccn1	67	–	–	–
COCC(=O)Nc1ccc2c(c1)OC[C@@H](C)N(C(=O)COC)C[C@H](C)[C@@H](OC)CN(C)C2=O	–	·	·	·
COc1cccc(Oc2nnnn2-c2ccccc2)c1	–	–	–	–
SMILES	ARNT-TACC3 inh	Rin1-Abl PPI inh	sPLA2-III inh	AI-2 QS modul
O=C(NNC(=O)c1cc(Br)ccc1O)c1csc(N2CCOCC2)n1	–	10	·	·
CCOC(=O)CC(NC(=O)Cc1ccccc1)c1ccccc1Cl (stereo not drawn)	–	–	–	–
O=Cc1ccc2ccc3cccnc3c2n1	67	–	–	–
COc1ccc(CN(C)C[C@@H]2OCCCC[C@@H](C)Oc3ccc(NC(=O)Cc4ccccc4)cc3C(=O)N([C@@H](C)CO)C[C@H]2C)cc1	–	·	·	·
C[C@H]1CN([C@@H](C)CO)C(=O)c2cc(NC(=O)C3CC3)ccc2O[C@H]1CN(C)Cc1ccccc1	–	·	·	·
CC1=NN(c2ccc([N+](=O)[O-])cc2)C(=O)C1	45	–	·	·
COc1ccc(S(=O)(=O)Nc2ccc3c(c2)C(=O)N([C@@H](C)CO)C[C@H](C)[C@H](CN(C)S(=O)(=O)c2cccs2)OCCCC[C@@H](C)O3)cc1	–	·	·	·
CCCN(C)C[C@@H]1OCCCC[C@@H](C)Oc2ccc(NS(C)(=O)=O)cc2C(=O)N([C@H](C)CO)C[C@H]1C	–	·	·	·
Nc1nnc(SCCOc2cccc(Br)c2)s1	–	–	–	-79
COc1cnc(-c2ccccn2)nc1Oc1ccc(Cl)c2ccccc12	17	–	–	–
CCSc1ncc(Cl)c(C(=O)Nc2ccccc2Cl)n1	–	–	–	–
O=[N+]([O-])C(=C1Nc2ccccc2N1)/C(Cl)=C(/Cl)Br	61	–	–	–
COCc1cn(CC[C@@H]2CC[C@@H](NC(=O)c3ccncc3)[C@@H](CO)O2)nn1	–	·	·	·
Cc1cccc(NC(=S)N2CCCCC2)c1	–	–	–	–
C#CCOCCOCCOCCNc1nc(N2CCN(C(=O)CCCCCCCCCCNC(=O)Cn3cc(CCCCCN)nn3)CC2)nc(N2CCN(C(=O)CCCCCCCCCCNC(=O)Cn3cc(CCCCCN)nn3)CC2)n1	–	13	·	·
O=C1c2cccnc2-c2ncccc21	–	–	–	–
O=C(O)C1Nc2c(C(=O)N3CCOCC3)cccc2C2C=CCC12 (stereo not drawn)	·	6.8	·	–
CCOc1cccc(/C=N/NC(=O)c2cc(C3CC3)[nH]n2)c1O	71.4	–	–	–
CC1=NN(c2cccc(Cl)c2)C(=O)C1	–	32	–	–
O=C(C[C@@H]1C[C@@H]2c3cc(NC(=O)c4cccnc4)ccc3O[C@@H]2[C@@H](CO)O1)NCCN1CCCCC1	–	·	·	·
COc1ccc(C(=O)NCCNc2ccc([N+](=O)[O-])cc2)cc1OC	–	–	–	·
COc1ccc(CCNC(=O)c2nc(-c3cccs3)no2)cc1OC	–	–	–	–
Oc1ccc(/C=N/NC(=S)NCCN2CCOCC2)c(O)c1	60	–	–	–
COc1ccc(NC(=O)CSc2cccc3cccnc23)c(OC)c1	–	–	–	–
COc1ccc(O)c(/C=N/NC(=O)c2ccc(CSc3nc(C)cc(C)n3)cc2)c1	–	–	–	–
SMILES	ARNT-TACC3 inh	Rin1-Abl PPI inh	sPLA2-III inh	AI-2 QS modul
COc1cc([N+](=O)[O-])cc(/C=N/NC(=O)C(O)(c2ccccc2)c2ccccc2)c1O	–	–	–	–
N/C(=N\NS(=O)(=O)c1ccc(Cl)cc1)c1ccccn1	43	–	–	–
C[C@@H]1CN([C@@H](C)CO)C(=O)c2cc(C#CCc3ccccc3)cnc2O[C@H]1CN(C)Cc1cccc(F)c1	–	·	·	·
O=C(OCn1ncc(Br)c(Br)c1=O)c1ccccc1Cl	·	–	·	–
CC(=O)OCCNc1cc(N2CCN(C)CC2)c2noc3c2c1C(=O)c1ccccc1-3	49	–	–	·
C[C@@H]1CN([C@@H](C)CO)C(=O)Cc2cc(NS(=O)(=O)c3ccc(Cl)cc3)ccc2O[C@@H]1CN(C)CC1CCCCC1	–	·	·	·
CCN(CC)S(=O)(=O)c1cc(OC)ccc1N=Nc1ccc(O)c2ncccc12	48	–	–	–
C#CCOCCOCCOCCNc1nc(N2CCN(C(=O)CCCCCCCCCCNC(=O)[C@@H](CCC(=O)O)n3cc(CCCCCN)nn3)CC2)nc(N2CCN(C(=O)CCCCCCCCCCNC(=O)[C@H]([C@@H](C)CC)n3cc(CCCCCN)nn3)CC2)n1	49	–	·	·
